# Reference: PubChem BioAssay (Tox21)
# Values without a mark were called inactive. Results filed as inconclusive are left out. A call without a number means that no potency is given here. Calls of active or inactive are those of the source. Unless noted, calls follow the shape of the dose curve; as a rule, active = well fitted curve in the direction sought with a large enough effect in the repeat runs; inconclusive = weak or mixed curves; inactive = no such curve, though single readings can be large; an effect the other way counts as inactive or inconclusive.
# How the values were obtained:
# [1] = qHTS assay for small molecules that induce genotoxicity in human embryonic kidney cells expressing luciferase-tagged ATAD5 (AID 651632); also: nearly all actives have a fitted effect of over 15% in size
# In short: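 HEK293T cells carrying a luciferase reporter tagged to ATAD5 were exposed to compound or DMSO vehicle for 16 hr at 37C, 5% CO2. Amplite was added, and after 30 min at room temperature luciferase activity was read as a marker of ATAD5 induction.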
# [2] = qHTS assay for small molecule agonists of the p53 signaling pathway - cell viability (AID 651633; calls by dose curve; also: nearly all actives have a fitted effect of over 30% in size; also: potency is read from the fitted curve at half-maximal effect)
# In short: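 p53RE-bla cells, seeded at 4,000 per well and rested 5 h at 37 C/5% CO2, received compounds in DMSO for 16 h at 37 C. CellTiter-Glo was then added, and luminescence was read after 30 min at room temperature to gauge cytotoxicity.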
# [3] = qHTS assay for small molecules that induce genotoxicity in human embryonic kidney cells expressing luciferase-tagged ATAD5 - cell viability (AID 651634; calls by dose curve; also: nearly all actives have a fitted effect of over 25% in size)
# In short: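 HEK293T cells expressing luciferase-tagged ATAD5 were exposed to compound or DMSO for 15.5 hr at 37C, 5% CO2. Viability was then read as live-cell protease activity by CellTiter-Fluor fluorescence after 30 min at 37C.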
# [4] = qHTS assay for small molecule disruptors of the mitochondrial membrane potential - cell viability (AID 720634; calls by dose curve;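 also: human HepG2 liver cancer cells; series mostly up to about 83 µM; nearly all actives have a fitted effect of over 20% in size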)
# In short: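 HepG2 cells seeded overnight at 37 C, then exposed to compound or DMSO for 1 hr at 37 C, 5% CO2. m-MPI dye added, then CellTiter-Glo for 30 min at room temperature; viability read as ATP luminescence.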
# [5] = qHTS assay for small molecule disruptors of the mitochondrial membrane potential (AID 720635); also: potency is read from the fitted curve at half-maximal effect
# In short: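 HepG2 cells (2,000/well) attached overnight at 37C, then took compound for 1 hr at 37C, 5% CO2. Mito-MPS dye was added for 30 min; fluorescence was read at 490/535 nm (monomers) and 540/590 nm (aggregates).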
# [6] = qHTS assay to test for compound auto fluorescence at 535 nm (green) in HepG2 cells (AID 720675)
# [7] = qHTS assay to test for compound auto fluorescence at 460 nm (blue) in HEK293 cells (AID 720678); also: potency is read from the fitted curve at half-maximal effect
# In short: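 Blue read-out at excitation 405 nm and emission 460 nm follows overnight compound exposure of HEK293 cells at 37C in 5% CO2. Activity is given as auto fluorescence equivalency to triamterene.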
# [8] = qHTS assay to test for compound auto fluorescence at 590 nm (red) in HEK293 cells (AID 720679)
# In short: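 Red channel, Ex/Em 540/590nm; signal expressed as equivalency to Rose Bengal sodium. HEK293, 2,000 cells/well, 10% dialyzed FBS; 23 nL compound pinned after 4-5 hr attachment; overnight 37C/5% CO2 before reading.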
# [9] = qHTS assay to test for compound auto fluorescence at 460 nm (blue) in HEK293 cell free culture (AID 720681); also: potency is read from the fitted curve at half-maximal effect
# In short: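 Test compounds were pinned into cell-free culture medium (DMEM with 10% FBS) and fluorescence was read directly at Ex/Em 405/460 nm. Signals were expressed as fluorescence equivalents of triamterene, with DMSO vehicle as control.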
# [10] = qHTS assay to test for compound auto fluorescence at 535 nm (green) in HEK293 cell free culture (AID 720682)
# In short: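 Green-channel intensity (Ex/Em 485/535 nm) was recorded from compound-treated wells containing only DMEM with 10% FBS. Fluorescein provided the equivalency standard.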
# [11] = qHTS assay to test for compound auto fluorescence at 590 nm (red) in HEK293 cell free culture (AID 720683)
# In short: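 Tox21 10K library compounds were pinned into cell-free DMEM with 10% FBS and fluorescence was read at excitation 540 nm. Activity is expressed as Rose Bengal sodium equivalency.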
# [12] = qHTS assay to test for compound auto fluorescence at 590 nm (red) in HepG2 cell free culture (AID 720684)
# In short: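 Red fluorescence (540 nm excitation, 590 nm emission) was measured after compound transfer into cell-free MEM supplemented with 10% FBS. Values are equivalencies against Rose Bengal sodium.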
# [13] = qHTS assay to test for compound auto fluorescence at 460 nm (blue) in HepG2 cell free culture (AID 720685); also: potency is read from the fitted curve at half-maximal effect
# In short: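 Compound (23 nL) or DMSO pinned into cell-free MEM with 10% FBS; blue fluorescence read at 405/460 nm excitation/emission, expressed as auto-fluorescence equivalency to triamterene.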
# [14] = qHTS assay to test for compound auto fluorescence at 535 nm (green) in HepG2 cell free culture (AID 720686)
# [15] = qHTS assay to test for compound auto fluorescence at 460 nm (blue) in HepG2 cells (AID 720687); also: potency is read from the fitted curve at half-maximal effect
# In short: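 Cells (2,000/well in MEM with 10% FBS) attached overnight at 37 C, then were exposed to compound or DMSO for 1 hr at 37 C, 5% CO2. Fluorescence read at Ex/Em 405/460 nm, expressed as triamterene-equivalent signal.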
# [16] = target: Glucocorticoid receptor (Homo sapiens) (UniProt P04150); experiment: qHTS assay to identify small molecule agonists of the glucocorticoid receptor (GR) signaling pathway (AID 720691; active = well fitted activation curve with a large enough effect in the signal ratio in the repeat runs, not every such curve was filed as active; the % refers to the signal ratio; also: potency is read from the fitted curve at half-maximal effect)
# Chain of Glucocorticoid receptor (Homo sapiens) (P04150 whole entry, looked up): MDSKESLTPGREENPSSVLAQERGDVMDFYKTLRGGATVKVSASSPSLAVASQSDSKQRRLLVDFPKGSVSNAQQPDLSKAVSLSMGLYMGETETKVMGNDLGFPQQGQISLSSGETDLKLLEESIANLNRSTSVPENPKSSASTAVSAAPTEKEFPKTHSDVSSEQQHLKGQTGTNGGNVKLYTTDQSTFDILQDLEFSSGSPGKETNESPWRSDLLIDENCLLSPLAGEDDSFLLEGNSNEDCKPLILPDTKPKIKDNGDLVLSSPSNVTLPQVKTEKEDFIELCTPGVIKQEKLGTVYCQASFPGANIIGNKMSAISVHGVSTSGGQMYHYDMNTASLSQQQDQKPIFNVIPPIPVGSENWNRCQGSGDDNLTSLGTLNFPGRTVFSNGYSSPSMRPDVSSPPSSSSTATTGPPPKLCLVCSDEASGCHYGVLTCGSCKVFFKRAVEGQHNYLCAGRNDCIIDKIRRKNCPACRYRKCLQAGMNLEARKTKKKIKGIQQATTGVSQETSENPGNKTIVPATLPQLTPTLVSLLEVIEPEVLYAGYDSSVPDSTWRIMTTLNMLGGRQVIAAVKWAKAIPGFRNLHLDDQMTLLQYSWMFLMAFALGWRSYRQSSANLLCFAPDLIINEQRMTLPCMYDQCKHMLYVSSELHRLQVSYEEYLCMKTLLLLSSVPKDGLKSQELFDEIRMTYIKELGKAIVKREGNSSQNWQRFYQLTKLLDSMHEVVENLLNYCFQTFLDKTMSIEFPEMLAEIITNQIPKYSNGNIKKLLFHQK
# In short: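 GR-bla HeLa cells (beta-lactamase reporter under glucocorticoid response element) were plated 4 h at 37 C/5% CO2, given compounds in DMSO, and incubated 18 h at 37 C. LiveBLAzer B/G FRET substrate was added for 2 h at room temperature, then fluorescence intensity read.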
# [17] = target: Glucocorticoid receptor (Homo sapiens) (UniProt P04150); experiment: qHTS assay to identify small molecule antagonists of the glucocorticoid receptor (GR) signaling pathway (AID 720692; active = well fitted inhibition curve with a large enough effect in the signal ratio in the repeat runs, not every such curve was filed as active; the % refers to the signal ratio)
# In short: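 GR-bla HeLa cells (beta-lactamase reporter under glucocorticoid response element) were pre-plated 4 h at 37 C, treated with compounds plus 5 nM dexamethasone (final) for 18 h, then read by LiveBLAzer B/G FRET fluorescence after 2 h.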
# [18] = qHTS assay to test for compound auto fluorescence at 590 nm (red) in HepG2 cells (AID 720674)
# In short: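 Rose Bengal sodium served as the red fluorophore standard. HepG2 monolayers (overnight attachment, MEM with 10% FBS) were exposed to test compounds for 1 hr at 37 C and read at Ex 540/Em 590 nm.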
# [19] = qHTS assay to test for compound auto fluorescence at 535 nm (green) in HEK293 cells (AID 720680)
# [20] = qHTS assay for small molecule agonists of the p53 signaling pathway (AID 651631; calls by dose curve; also: potency is read from the fitted curve at half-maximal effect; nearly all actives have a fitted effect of over 15% in size)
# In short: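 We treat p53RE-bla HCT-116 cells with compounds for 16 h at 37 °C, add LiveBLAzer B/G FRET substrate for 2 h at room temperature, and measure fluorescence intensity.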
# Tags tell the direction and shape of the fitted curve or compound fluorescence and quenching.
SMILES,Potency [1],Potency [2],Potency [3],Potency [4],Potency [5],outcome [6],Potency [7],outcome [8],Potency [9],outcome [10],outcome [11],outcome [12],Potency [13],outcome [14],Potency [15],Potency [16],Potency [17],outcome [18],outcome [19],Potency [20]
CO/N=C1\CN(c2nc3c(cc2F)c(=O)c(C(=O)O)cn3C2CC2)CC1CN (configuration not stated),inactive,inactive,inactive,inactive,inactive,inactive,inactive,inactive,inactive,inactive,inactive,inactive,inactive,inactive,inactive,inactive,inactive,–,–,–
CN(C)C(=O)Nc1ccc(Oc2ccc(Cl)cc2)cc1,inactive,inactive,inactive,inactive,6.11 µM (active),inactive,inactive,inactive,inactive,inactive,inactive,inactive,inactive,inactive,inactive,–,–,inactive,inactive,–
Nc1nc(Cl)nc2c1ncn2[C@@H]1O[C@H](CO)[C@@H](O)[C@@H]1F,–,0.133 µM (active),inactive,inactive,–,inactive,inactive,inactive,inactive,inactive,inactive,inactive,inactive,inactive,inactive,–,–,inactive,inactive,0.0841 µM (active)
CCc1c2c(nc3ccc(OC(=O)N4CCC(N5CCCCC5)CC4)cc13)-c1cc3c(c(=O)n1C2)COC(=O)[C@]3(O)CC,inactive,–,–,inactive,11.9 µM (active),inactive,12.6 µM [fluorescent] (active),inactive,12.6 µM (active),inactive,inactive,inactive,12.6 µM [fluorescent] (active),–,15.8 µM [fluorescent] (active),–,–,inactive,–,2.66 µM (active)
CCOC(=O)c1ccccc1OC,inactive,inactive,inactive,inactive,–,inactive,inactive,inactive,inactive,inactive,inactive,inactive,inactive,inactive,inactive,–,–,inactive,inactive,–
COC(=O)CC(=O)C(C)(C)C,inactive,inactive,inactive,inactive,inactive,inactive,inactive,inactive,inactive,inactive,inactive,inactive,inactive,inactive,inactive,inactive,inactive,inactive,inactive,–
CCCC(=O)O[C@]1(C(=O)COC(=O)CC)CC[C@H]2[C@@H]3CCC4=CC(=O)CC[C@]4(C)[C@H]3[C@@H](O)C[C@@]21C,inactive,inactive,inactive,inactive,inactive,inactive,inactive,inactive,inactive,inactive,inactive,inactive,inactive,inactive,inactive,0.301 µM (active),–,inactive,inactive,–
